# Where “and” joins values, the source holds several entries; their conditions need not be identical. Identical values can stand only once. Inconclusive results are not listed. Where a call stands in place of a potency, no number is given. Calls of active or inactive are those of the source. Calls come from the whole dose curve. Residues, ends and D or L forms follow the SMILES beside them.
# Key:
# [1] = Cytotoxicity counterscreen for inhibitors of SARS-CoV-2 cell entry (AID 1645845); note: nearly all actives have a fitted effect of over 50% in size
# Procedure, shortened: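 48 h compound treatment (after 1 h preincubation), HEK293-ACE2 cells, 37 C/5% CO2; ATP luminescence endpoint; normalized to cell wells and media blanks.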
# [2] = Primary qHTS to identify inhibitors of SARS-CoV-2 cell entry (AID 1645846); conditions: activity change, negative = inhibition: at 57.1 µM (top of the series) unless noted; note: nearly all actives have a fitted effect of over 45% in size; note: potency is the fitted concentration of half-maximal effect
# Procedure, shortened: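 HEK293 cells stably expressing human ACE2, pre-treated 1 h with compound, then infected with MLV particles pseudotyped with Wuhan-Hu-1 spike (C-terminal 19-aa truncation). Luciferase luminescence after 48 h at 37 °C, normalised to spike PP and bald PP.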
compound,measurement,setting,value
CC(=O)Nc1c(I)cc(I)c(C(=O)O)c1I,Potency,[1],inactive
same,Potency,[2],inactive
Nc1ncnc2nc[nH]c12,Potency,[1],inactive
same,Potency,[2],inactive
CN1CCN2c3ncccc3Cc3ccccc3C2C1 (stereo unspecified),Potency,[1],inactive
same,"activity change, negative = inhibition",[2],-27.6% and -19.2%
COC(=O)[C@H](Cc1ccccc1)NC(=O)[C@@H](N)CC(=O)O (H-Asp-Phe-OMe),Potency,[1],inactive
same,"activity change, negative = inhibition",[2],-5.59%
S=P(N1CC1)(N1CC1)N1CC1,Potency,[1],inactive
same,"activity change, negative = inhibition",[2],4.21%
Cc1cc(O)c2c(O)c3c(O)cccc3cc2c1,Potency,[1],inactive
same,"activity change, negative = inhibition",[2],-3.92%
NS(=O)(=O)c1cc(-c2nn[nH]n2)c(NCc2cccs2)cc1Cl,Potency,[1],inactive
same,"activity change, negative = inhibition",[2],-3.88%
C/C(=N\O)[C@@H](C)NCC(C)(C)CN[C@H](C)/C(C)=N/O,Potency,[1],inactive
same,Potency,[2],inactive
NS(=O)(=O)c1cc(C(=O)NN2C[C@H]3[C@H]4CCC(C4)[C@H]3C2)ccc1Cl,Potency,[1],inactive
same,"activity change, negative = inhibition",[2],-24.3%
O=c1[nH]c(=O)n([C@H]2C[C@H](O)[C@@H](CO)O2)cc1I,Potency,[1],inactive
same,Potency,[2],15.8 µM (active)
NCCCC[C@H](N[C@@H](CCc1ccccc1)C(=O)O)C(=O)N1CCC[C@H]1C(=O)O,Potency,[1],inactive
same,"activity change, negative = inhibition",[2],-27.7%
Oc1cccc(O)c1,Potency,[1],inactive
same,Potency,[2],inactive
O=C(OOC(=O)c1ccccc1)c1ccccc1,Potency,[1],inactive
same,Potency,[2],inactive
C1COC(NC(C2CC2)C2CC2)=N1,Potency,[1],inactive
same,"activity change, negative = inhibition",[2],1.02%
Nc1ccc(C(=O)O)cc1,Potency,[1],inactive
same,Potency,[2],inactive
CC(=O)OCC(COC(C)=O)OC(C)=O,Potency,[1],inactive
same,"activity change, negative = inhibition",[2],0.643%
Cc1oc(=O)oc1CN1CCN(c2cc3c(cc2F)c(=O)c(C(=O)O)c2n3C(C)S2)CC1 (stereo unspecified),Potency,[1],inactive
same,Potency,[2],inactive
NC(N)=NS(=O)(=O)c1ccc(N)cc1,Potency,[1],inactive
same,Potency,[2],inactive
CCO/C([O-])=N/c1c[n+](N2CCOCC2)no1,Potency,[1],inactive
same,Potency,[2],inactive
NC(=O)NC1N=C([O][Al])NC1=O (stereo unspecified),Potency,[1],inactive
same,"activity change, negative = inhibition",[2],-0.751%
COc1c2occc2cc2ccc(=O)oc12,Potency,[1],inactive
same,Potency,[2],inactive
CCN(CC)CC#CCOC(=O)C(O)(c1ccccc1)C1CCCCC1 (stereo unspecified),Potency,[1],inactive
same,"activity change, negative = inhibition",[2],-28.2%
CC(C(=O)O)c1ccc(C(=O)c2ccccc2)s1 (stereo unspecified),Potency,[1],inactive
same,Potency,[2],inactive
NCC(=O)CCC(=O)O,Potency,[1],inactive
same,"activity change, negative = inhibition",[2],-19.8%
O=C(O)Cc1cccc(-c2cc(CCCCCCc3ccc(O[C@H]4O[C@H](CO)[C@@H](O)[C@H](O)[C@@H]4O)c(-c4cccc(CC(=O)O)c4)c3)ccc2O[C@H]2O[C@H](CO)[C@@H](O)[C@H](O)[C@@H]2O)c1,"activity change, negative = cytotoxicity",[1],4.02% [at 0.702 µM] (inactive)
same,"activity change, negative = inhibition",[2],-14.7% [at 0.702 µM]
N#Cc1ccc(C(c2ccc(C#N)cc2)n2cncn2)cc1,Potency,[1],inactive
same,"activity change, negative = inhibition",[2],0.824% and -10.9%
CN(C)CCOc1ccc(/C(=C(/CCCl)c2ccccc2)c2ccccc2)cc1,Potency,[1],inactive
same,Potency,[2],15.8 µM (active) and 20 µM (active)
OC[C@@H](O)[C@@H](O[C@@H]1O[C@H](CO)[C@H](O)[C@H](O)[C@H]1O)[C@H](O)[C@@H](O)CO,Potency,[1],inactive
same,Potency,[2],inactive
O=C(COCCOCCOCC(=O)Nc1c(I)cc(I)c(C(=O)O)c1I)Nc1c(I)cc(I)c(C(=O)O)c1I,Potency,[1],inactive
same,Potency,[2],inactive
CCN(CC)CCNC(=O)c1ccc(N)cc1,Potency,[1],inactive
same,Potency,[2],inactive
COc1cc(C)c(Cc2cnc(N)nc2N)cc1OC,Potency,[1],inactive
same,Potency,[2],inactive
CC(C)(C)NCC(O)c1cc(O)cc(O)c1 (stereo unspecified),Potency,[1],inactive
same,Potency,[2],inactive
C[C@@H]1[C@H](O)[C@@H](C)/C=C/C=C\C=C\C=C\C=C\C=C\C=C\[C@H](O[C@@H]2O[C@H](C)[C@@H](O)[C@H](N)[C@@H]2O)C[C@@H]2O[C@](O)(C[C@@H](O)C[C@@H](O)[C@H](O)CC[C@@H](O)C[C@@H](O)CC(=O)O[C@H]1C)C[C@H](O)[C@H]2C(=O)O (stereo in doubt),Potency,[1],inactive
same,Potency,[2],inactive
Nc1ccc(S(=O)(=O)c2ccc(N)cc2)cc1,Potency,[1],inactive
same,Potency,[2],inactive
CC(C)[C@H](N)C(=O)OCCOCn1cnc2c(=O)[nH]c(N)nc21,Potency,[1],inactive
same,"activity change, negative = inhibition",[2],-28.1%
O=C(O)C[C@H](O)C[C@H](O)/C=C/c1c(C2CC2)nc2ccccc2c1-c1ccc(F)cc1,Potency,[1],inactive
same,"activity change, negative = inhibition",[2],-3.35%
Cc1cc(C)c(NC(=O)CN(CC(=O)O)CC(=O)O)c(C)c1Br,Potency,[1],inactive
same,"activity change, negative = inhibition",[2],-26.2%
CCn1ccc(NS(=O)(=O)c2ccc(N)cc2)nc1=O,Potency,[1],inactive
same,Potency,[2],inactive
COc1cc(C)nc(-n2nc(C)cc2OC)n1,Potency,[1],inactive
same,Potency,[2],inactive
NC(=O)c1cccnc1,Potency,[1],inactive
same,"activity change, negative = inhibition",[2],-15.2%
CC(=O)NS(=O)(=O)c1ccc(N)cc1,Potency,[1],inactive
same,Potency,[2],inactive
CC(=O)N(CC(O)CO)c1c(I)c(C(=O)NCC(O)CO)c(I)c(C(=O)NCC(O)CO)c1I (stereo unspecified),Potency,[1],inactive
same,Potency,[2],inactive
CC(=O)[C@H]1CC[C@H]2[C@@H]3C[C@H](C)C4=CC(=O)CC[C@]4(C)[C@H]3[C@@H](O)C[C@]12C,Potency,[1],inactive
same,Potency,[2],inactive
Cc1nnc(NS(=O)(=O)c2ccc(N)cc2)s1,Potency,[1],inactive
same,"activity change, negative = inhibition",[2],4.32% and -12.1%
CC(C)(S)[C@@H](N)C(=O)O,outcome,[1],inactive [at 5.25 µM]
same,"activity change, negative = inhibition",[2],2.83% [at 5.25 µM]
CCCCC(CC)CNC(=O)CC(C)OC(=O)CCC(=O)O (stereo unspecified),Potency,[1],inactive
same,Potency,[2],inactive
C[C@]12CCC(=O)C=C1CC[C@@H]1[C@@H]2[C@@H](O)C[C@@]2(C)[C@H]1CC[C@]2(O)C(=O)COC(=O)CCC(=O)O,Potency,[1],inactive
same,Potency,[2],inactive
CNC[C@H](O)[C@@H](O)[C@H](O)[C@H](O)CO,Potency,[1],inactive
same,"activity change, negative = inhibition",[2],-19.7%
